# Values joined by “and” are separate entries in the source; they are usually repeats but may differ in a detail not shown here. Equal values may be shown once. Records with an inconclusive call do not appear. Where a call stands in place of a potency, no number is given. A structure can be active in one record and inactive in another. Active and inactive are the calls of the source. Unless noted, the call rests on the fitted dose curve; in most records, active means well fitted curve in the direction sought with a large enough effect in the repeat runs; inconclusive means weak or mixed curves; inactive means no such curve, though single readings can be large; an effect the other way counts as inactive or inconclusive.
# How the values were obtained:
# [1] = qHTS assay to identify small molecule antagonists of the estrogen receptor alpha (ER-alpha) signaling pathway using the BG1 cell line in the presence of 0.1 nM 17-beta-estradiol - cell viability counter screen (AID 1259241); further: nearly all actives have a fitted effect of over 40% in size; further: potency means the concentration at half of the fitted maximal effect
# How it was run: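 Viability in VM7Luc4E2 cells after 22 hr compound exposure under 0.1 nM 17beta-estradiol stimulation, by CellTiter-Fluor.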
# [2] = molecular target: Estrogen receptor (Homo sapiens) (UniProt P03372); experiment: qHTS assay to identify small molecule antagonists of the estrogen receptor alpha (ER-alpha) signaling pathway using the BG1 cell line in the presence of 0.1 nM 17-beta-estradiol (AID 1259244); further: nearly all actives have a fitted effect of over 50% in size; further: potency means the concentration at half of the fitted maximal effect
# How it was run: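 Quantitative high-throughput screen in VM7Luc4E2 cells: compound plus 0.1 nM E2 (final), 22 h, 37C, 5% CO2; ONE-Glo added, 30 min room temperature, luminescence measured.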
# [3] = qHTS assay to identify small molecule HDAC inhibitors (AID 1259364); further: top concentration of the series differs between compounds; nearly all actives have a fitted effect of over 45% in size
# How it was run: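 Endogenous HDAC class I/II activity was measured in wild-type HCT-116 cells by HDAC-Glo luminescence after 2 h compound treatment.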
# [4] = qHTS assay to identify small molecule agonists of the sonic hedgehog signaling (Shh) pathway (AID 1259368; calls by dose curve;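 further: NIH/3T3-derived 3T3Gli1-Luc cells carrying a stable Gli1-driven firefly luciferase reporter; series mostly up to about 92 µM; nearly all actives have a fitted effect of over 15% in size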)
# How it was run: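 Luminescent signal was taken as a measure of Gli1-controlled luciferase expression in stably transfected NIH/3T3-derived cells that had been treated for 24 hr with compounds delivered in DMSO.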
# [5] = qHTS assay to identify small molecule antagonists of the sonic hedgehog signaling (Shh) pathway (AID 1259369; calls by dose curve; further: nearly all actives have a fitted effect of over 45% in size; further: potency means the concentration at half of the fitted maximal effect)
# How it was run: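 Screening used 3T3Gli1-Luc cells at 2,000 per well, compounds delivered in DMSO, and conditioned medium as agonist stimulus; plates incubated 24hr at 37 C and 5% CO2 before a 30min luciferase step.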
# [6] = molecular target: Estrogen receptor beta (Homo sapiens) (UniProt Q92731); experiment: qHTS assay to identify small molecule agonists of the estrogen receptor beta (ER-beta) signaling pathway (AID 1259377; active means well fitted activation curve with a large enough effect in the signal ratio in the repeat runs, not every such curve was filed as active; the % refers to the signal ratio)
# How it was run: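 Measured by fluorescence intensity from a B/G FRET beta-lactamase substrate (2 h, room temperature) in ER-beta-UAS-bla HEK293T cells treated with DMSO-dissolved compounds for 16 hr at 37C and 5% CO2.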
# [7] = molecular target: Estrogen receptor beta (Homo sapiens) (UniProt Q92731); experiment: qHTS assay to identify small molecule antagonists of the estrogen receptor beta (ER-beta) signaling pathway (AID 1259378; active means well fitted inhibition curve with a large enough effect in the signal ratio in the repeat runs, not every such curve was filed as active; the % refers to the signal ratio; further: potency means the concentration at half of the fitted maximal effect)
# How it was run: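 ER-beta-UAS-bla HEK293T (GripTite) cells in 2% charcoal-stripped FBS medium were preincubated 6 hr at 37C, dosed with compound, then stimulated with 1 nM E2 (final) for 16 hr; beta-lactamase reporter read by B/G FRET fluorescence after 2 hr substrate loading.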
# [8] = qHTS assay to identify small molecule agonists of the androgen receptor (AR) signaling pathway in the presence of an antagonist - cell viability counter screen (AID 1259379); further: nearly all actives have a fitted effect of over 25% in size; further: potency means the concentration at half of the fitted maximal effect
# How it was run: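 In MDA-kb2 cells (human breast carcinoma, MMTV-luciferase), compounds at 15 concentrations plus 3.0uM nilutamide; 16 hr, 37C, 0% CO2; CellTiter-Fluor fluorescence read for viability.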
# [9] = qHTS assay to identify small molecule antagonists of the estrogen receptor beta (ER-beta) signaling pathway - cell viability counter screen (AID 1259382); further: nearly all actives have a fitted effect of over 55% in size; further: potency means the concentration at half of the fitted maximal effect
# How it was run: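 Tox21 10K library tested in qHTS format on ER-beta-bla HEK293T cells stimulated with 1nM E2; 16 hr treatment at 37C. Same-well CellTiter-Glo luminescence served as the cell viability measure.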
# [10] = qHTS assay to identify small molecule agonists or antagonists of the thyroid stimulating hormone receptor (TSHR) signaling pathway - wild type cell line counter screen (AID 1259384; calls by dose curve)
# How it was run: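 Wild-type HEK293 cells were plated 18 h at 37 C/5% CO2, pin-dosed with compound plus Ro20-1724 medium, held 30 min at room temperature, then given cAMP-d2 and anti-cAMP-cryptate; fluorescence was read after 1 h. Fifteen concentrations, triplicate.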
# [11] = molecular target: Thyrotropin receptor (Homo sapiens) (UniProt P16473); experiment: qHTS assay to identify small molecule antagonists of the thyroid stimulating hormone receptor (TSHR) signaling pathway (AID 1259385; calls by dose curve; further: nearly all actives have a fitted effect of over 20% in size)
# How it was run: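 TSHR-HEK293 cells were plated and held 18 h at 37C/5% CO2, then given compound plus Ro20-1724 and stimulated with TSH at 1.5 ng/mL final. After 30 min at room temperature, cAMP was detected with cAMP-d2/anti-cAMP-cryptate (1 h) by fluorescence.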
# [12] = qHTS assay to identify small molecule antagonists of the androgen receptor (AR) signaling pathway using the MDA cell line in the presence of 0.5 nM R1881 - cell viability counter screen (AID 1259242); further: nearly all actives have a fitted effect of over 45% in size
# How it was run: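 Fluorescence from CellTiter-Fluor, which reports protease activity of live cells, was read 30 min after reagent addition to MDA-kb2 cells that had been incubated 16 hr with compound and 0.5 nM R1881.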
# [13] = qHTS assay to identify small molecule phospholipidosis (PLD) inducers (AID 1259344; active means well fitted curve in the direction sought with a large enough effect; an effect the other way counts as inactive or inconclusive)
# How it was run: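 HepG2 cells grown on collagen I take up LipidTOX Red while exposed to compound for 24 h; after fixation they are imaged at 20x and pit metrics are extracted.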
# [14] = qHTS assay to identify small molecule HDAC inhibitors - cell viability counter screen (AID 1259365); further: series mostly up to about 92 µM; nearly all actives have a fitted effect of over 50% in size
# How it was run: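 Cytotoxicity was gauged in wild-type HCT-116 cells after a brief 2hr treatment with DMSO-dissolved compounds at 37C and 5% CO2, using CellTiter-Glo luminescence developed for 30min at room temperature.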
# [15] = qHTS assay to identify small molecule agonists of the sonic hedgehog signaling (Shh) pathway - cell viability counter screen (AID 1259366); further: nearly all actives have a fitted effect of over 50% in size; further: potency means the concentration at half of the fitted maximal effect
# How it was run: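 Stable Gli1-Luc NIH/3T3 clone, 2,000 cells/well. Compound exposure 24hr at 37C. Read-out: CellTiter-Fluor fluorescence.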
# [16] = qHTS assay to identify small molecule antagonists of the sonic hedgehog signaling (Shh) pathway - cell viability counter screen (AID 1259367); further: nearly all actives have a fitted effect of over 55% in size; further: potency means the concentration at half of the fitted maximal effect
# How it was run: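 After a 4 hr settling period, 3T3 Gli1-Luc cells were treated with DMSO-dissolved chemicals and conditioned medium, kept 24 hr at 37C in 5% CO2, and assayed for viability by CellTiter-Fluor fluorescence following 1 hr reagent incubation.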
# [17] = qHTS assay to identify small molecule agonists of the estrogen receptor beta (ER-beta) signaling pathway - cell viability counter screen (AID 1259380); further: nearly all actives have a fitted effect of over 30% in size; further: potency means the concentration at half of the fitted maximal effect
# How it was run: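 Viability of ER-beta-UAS-bla HEK293T cells was determined by CellTiter-Glo luminescence following 16 hr treatment with test compounds at 37C.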
# [18] = molecular target: Estrogen receptor (Homo sapiens) (UniProt P03372); experiment: qHTS assay to identify small molecule agonists of the estrogen receptor alpha (ER-alpha) signaling pathway in the presence of an antagonist (AID 1259383; calls by dose curve; further: top concentration of the series differs between compounds; nearly all actives have a fitted effect of over 15% in size)
# How it was run: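 In VM7Luc4E2 cells, 4,000 per well, compounds at 15 concentrations were co-incubated 22hr at 37C with 10.0nM final ICI-182,780. Luminescence from the stably transfected 4×ERE-luciferase reporter was recorded 30min after ONE-Glo addition.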
# Chain of Estrogen receptor beta (Homo sapiens) (Q92731 whole entry, looked up): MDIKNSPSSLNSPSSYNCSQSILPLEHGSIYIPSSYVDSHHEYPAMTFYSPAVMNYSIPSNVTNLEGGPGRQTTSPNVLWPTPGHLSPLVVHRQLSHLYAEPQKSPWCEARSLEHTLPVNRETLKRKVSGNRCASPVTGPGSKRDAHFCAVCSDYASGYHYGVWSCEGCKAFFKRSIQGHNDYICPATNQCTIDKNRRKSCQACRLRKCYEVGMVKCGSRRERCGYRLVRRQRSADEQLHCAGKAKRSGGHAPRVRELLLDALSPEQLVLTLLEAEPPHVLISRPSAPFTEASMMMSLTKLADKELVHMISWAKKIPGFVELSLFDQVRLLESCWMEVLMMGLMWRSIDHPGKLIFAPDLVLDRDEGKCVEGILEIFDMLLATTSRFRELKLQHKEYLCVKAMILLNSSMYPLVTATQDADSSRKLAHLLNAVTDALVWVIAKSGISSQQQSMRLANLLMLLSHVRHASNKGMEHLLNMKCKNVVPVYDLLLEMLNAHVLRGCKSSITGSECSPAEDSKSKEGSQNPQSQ
# Chain of Thyrotropin receptor (Homo sapiens) (P16473 whole entry, looked up): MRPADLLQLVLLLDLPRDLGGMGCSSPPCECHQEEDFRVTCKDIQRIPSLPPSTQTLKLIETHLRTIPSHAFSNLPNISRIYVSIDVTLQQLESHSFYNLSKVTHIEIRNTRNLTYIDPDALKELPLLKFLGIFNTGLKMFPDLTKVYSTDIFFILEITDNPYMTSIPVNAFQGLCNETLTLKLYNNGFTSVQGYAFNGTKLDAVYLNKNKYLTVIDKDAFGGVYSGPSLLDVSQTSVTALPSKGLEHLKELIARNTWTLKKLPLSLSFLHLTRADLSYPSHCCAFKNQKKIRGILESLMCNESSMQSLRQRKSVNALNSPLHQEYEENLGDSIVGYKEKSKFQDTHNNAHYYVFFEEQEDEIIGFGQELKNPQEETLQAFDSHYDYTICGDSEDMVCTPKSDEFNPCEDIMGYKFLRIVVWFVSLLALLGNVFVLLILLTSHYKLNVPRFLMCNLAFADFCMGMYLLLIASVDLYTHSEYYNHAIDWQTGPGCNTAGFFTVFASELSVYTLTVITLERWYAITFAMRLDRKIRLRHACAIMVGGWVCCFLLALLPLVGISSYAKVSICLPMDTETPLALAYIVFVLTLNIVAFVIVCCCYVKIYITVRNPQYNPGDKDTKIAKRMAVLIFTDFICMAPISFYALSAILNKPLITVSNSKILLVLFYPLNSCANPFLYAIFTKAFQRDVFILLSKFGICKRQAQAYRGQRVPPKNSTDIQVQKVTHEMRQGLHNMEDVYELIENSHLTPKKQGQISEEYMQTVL
# Chain of Estrogen receptor (Homo sapiens) (P03372 whole entry, looked up): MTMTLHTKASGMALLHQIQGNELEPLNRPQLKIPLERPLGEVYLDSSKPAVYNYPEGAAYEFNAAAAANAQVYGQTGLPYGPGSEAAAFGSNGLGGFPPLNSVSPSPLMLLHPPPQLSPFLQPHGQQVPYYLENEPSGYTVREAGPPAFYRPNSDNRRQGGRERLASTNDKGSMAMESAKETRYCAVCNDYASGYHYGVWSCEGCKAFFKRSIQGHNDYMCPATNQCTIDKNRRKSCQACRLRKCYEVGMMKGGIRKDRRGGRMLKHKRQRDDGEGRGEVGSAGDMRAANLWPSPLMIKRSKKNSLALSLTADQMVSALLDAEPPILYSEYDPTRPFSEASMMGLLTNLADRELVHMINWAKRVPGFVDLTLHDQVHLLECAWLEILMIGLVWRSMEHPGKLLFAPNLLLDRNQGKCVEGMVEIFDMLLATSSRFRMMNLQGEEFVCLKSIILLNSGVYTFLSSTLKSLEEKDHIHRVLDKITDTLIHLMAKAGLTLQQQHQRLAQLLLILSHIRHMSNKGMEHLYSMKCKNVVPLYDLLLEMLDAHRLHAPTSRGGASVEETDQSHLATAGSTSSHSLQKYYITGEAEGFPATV
SMILES,Potency [1],Potency [2],Potency [3],Potency [4],Potency [5],Potency [6],Potency [7],Potency [8],Potency [9],Potency [10],Potency [11],Potency [12],PLD induction [13],Potency [14],Potency [15],Potency [16],Potency [17],Potency [18],outcome [13]
Oc1cc(Cl)c(Cl)c(Cl)c1Cl,inactive,29.9 µM (active),inactive,inactive,26.7 µM (active),inactive,13.4 µM (active),59.7 µM (active),inactive,inactive,inactive,–,–,–,–,–,–,–,–
Oc1ccc([C@H]2CNCc3c2ccc(O)c3O)cc1O,–,inactive,inactive,inactive,–,inactive,–,–,inactive,–,–,inactive,-2.7% [at 7.66 µM] (inactive),inactive,inactive,inactive,inactive,–,–
Nc1cc(Cl)ccc1Cl,inactive,–,–,inactive,inactive,inactive,inactive,inactive,inactive,inactive,inactive,inactive,–,–,inactive,inactive,inactive,–,–
COC(=O)c1cc(Oc2ccc(Cl)cc2Cl)ccc1[N+](=O)[O-],inactive,–,–,inactive,inactive,–,–,inactive,inactive,inactive,–,inactive,–,inactive,–,inactive,inactive,inactive,–
CCC[CH2][Sn]([CH2]CCC)([CH2]CCC)[CH2]CCC,19.3 µM (active),–,–,inactive,13.7 µM (active),inactive,19.3 µM (active),13.7 µM (active),43.3 µM (active),inactive,inactive,–,–,–,–,21.7 µM (active),27.3 µM (active),–,–
c1ccc2c(c1)cc1ccc3cccc4ccc2c1c34,–,–,–,inactive,inactive,–,–,–,inactive,inactive,inactive,inactive,–,inactive,–,inactive,inactive,–,–
O=C1C[C@@H]2OCC=C3CN4CC[C@]56c7ccccc7N1[C@H]5[C@H]2[C@H]3C[C@H]46,–,–,inactive,inactive,–,–,–,inactive,inactive,inactive,inactive,inactive,–,inactive,–,–,inactive,–,inactive
CCN(CC)C(=S)S,15.3 µM (active),13.6 µM (active),inactive,inactive,5.49 µM (active) and 2.42 µM (active),–,–,inactive,12.1 µM (active),inactive,inactive,–,–,inactive,38.9 µM (active) and 13.6 µM (active) and 27.3 µM (active),7.65 µM (active) and inactive,6.08 µM (active) and 9.69 µM (active),–,–
CCC(C)c1cccc(C(C)CC)c1O (configuration not stated),–,inactive,inactive,inactive,inactive,inactive,–,inactive,inactive,inactive,inactive,inactive,–,inactive,–,inactive,inactive,–,–

# From PubChem BioAssay (Tox21)
